EWS-Fli block: EWS/Fli-driven NR0B1 reporter inhibitors, primary screen, A673 cells, NR0B1 luciferase, luminescence, MLPCN library. viability-normalised. inhibition, % at 12.6 µM. 350,000 tested, 0.67% active. AID 651661, 2012;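 active = mean inhibition of at least 50% after viability correction, with every replicate also passing that limit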;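 note: firefly luciferase signal divided by Alamar Blue viability fluorescence both relative to DMSO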
esBAF inh: Bmi1 luciferase reporter increase in mESCs, primary screen, esBAF inhibitor project, mouse ES cells, Bmi1 luciferase knock-in, single point | 24 h; 100% = twice the neutral-well signal | reporter increase, % at 12.5 µM | 350,000 tested, 2% active; in the data active = activation above about 40%;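 note: a rise in the Bmi1 reporter signal indicates esBAF inhibition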
MITF TRPM1 inh: inhibitors of MITF-dependent TRPM1 promoter reporter, primary screen, cell-based, SK-MEL-5, single point, luciferase. inhibition, % at 12.5 µM. 330,000 tested, 0.83% active. SK-MEL-5 TRPM1 promoter luciferase, 24 h. AID 488899, 2010;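 active = mean inhibition across replicates of 60% or more, whatever share of single replicates reaches that level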
MITF TRPM1 HTS: activators of MITF-driven TRPM1 promoter reporter, primary screen, cell-based, SK-MEL-5, luciferase, single point | activation, % at 12.5 µM | 300,000 tested, 0.75% active | SK-MEL-5 TRPM1-promoter luciferase, 24 h; % of positive control, neutral wells = 0;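 active = mean activation of at least 80% with every replicate also reaching 80%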
PAX8 reporter: inhibitors of PAX8-driven TPO luciferase reporter, primary screen, RMG-I cells, single concentration; SteadyGlo, 24 h; inhibition, % at 12.6 µM; 360,000 tested, 1.2% active;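 active = mean replicate inhibition at least 60% with every replicate also reaching 60%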;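 note: luciferase light reporting Pax8 driven TPO promoter activity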
Wnt act: Wnt/beta-catenin pathway activators, primary screen, cell-based, plate reader, single point; Wnt/beta-catenin reporter cell assay, activator; AID 743398, 2014; 300,000 tested, 1.2% active; activation, % at 9.35 µM; in the data active = activation above about 30%, passing the limit was not always enough
Each line names hits and unclear results; the compound was inactive in the other large screens. The list is not random: actives were taken first. Their share in the collection is about 4%.

CCOc1cccc(-c2c(C(=O)N/N=C(\C)c3ccccn3)nnn2-c2nonc2N)c1	MITF TRPM1 inh 60.8, PAX8 reporter 69.1 (no result: EWS-Fli block)
C[C@H](CO)N1C[C@H](C)[C@@H](CN(C)C(=O)CCCN(C)C)OCCCC[C@H](C)Oc2ccc(NS(=O)(=O)c3ccccc3)cc2C1=O	none (no result: MITF TRPM1 inh, MITF TRPM1 HTS, Wnt act)
CCOC(=O)c1csc(NC(=O)c2cc3ccccc3o2)n1	EWS-Fli block 59, esBAF inh 64
Cc1ccc(S(=O)(=O)N2CC[C@@H]3[C@H]2c2cc(C#Cc4ccc(F)cc4)ccc2N[C@@H]3CO)cc1	none (no result: MITF TRPM1 inh, MITF TRPM1 HTS, Wnt act)
CSc1ccccc1OCc1cc(C(=O)N[C@H]2CCCCNC2=O)no1	esBAF inh 65.9, MITF TRPM1 HTS 96.2 (no result: EWS-Fli block)
CCN(CC)c1ccc(/C=N/NC(=O)OC(C)(C)C)cc1	esBAF inh 70, Wnt act 59
C[C@@H]1CN([C@@H](C)CO)C(=O)Cc2cc(NC(=O)Nc3ccc4c(c3)OCO4)ccc2O[C@@H]1CN(C)Cc1ccc(C(=O)Nc2ccccc2N)cc1	none (no result: esBAF inh, MITF TRPM1 inh, MITF TRPM1 HTS, Wnt act)
COc1cc(C)ccc1OCc1cc(C(=O)N(C)CCCN2CCOCC2)no1	esBAF inh 74, MITF TRPM1 HTS 127, Wnt act inconclusive (no result: EWS-Fli block)
C[C@H](CO)N1C[C@H](C)[C@H](CN(C)CC2CCCCC2)Oc2ccc(NS(=O)(=O)c3cn(C)cn3)cc2C1=O	none (no result: MITF TRPM1 inh, MITF TRPM1 HTS, PAX8 reporter, Wnt act)
COc1ccc2c3c([nH]c2c1)[C@H](CO)N(C(=O)Nc1ccc(F)cc1)CC31CCN(S(=O)(=O)c2cccc(C)c2)CC1	none (no result: esBAF inh, MITF TRPM1 inh, MITF TRPM1 HTS, PAX8 reporter, Wnt act)
COc1ccc2oc(C(=O)OCC(=O)Nc3ccc(C)c(S(=O)(=O)N4CCOCC4)c3)c(C)c2c1	esBAF inh 78.7 (no result: MITF TRPM1 inh, MITF TRPM1 HTS)
COc1cccc(C#Cc2ccc([C@H]3[C@@H](CO)N(C(=O)C4CCCCC4)[C@H]3C#N)cc2)c1	PAX8 reporter 78 (no result: MITF TRPM1 inh, MITF TRPM1 HTS, Wnt act)
CCN(CC)CCOC(=O)c1ccc(NC(=O)/C=C/c2cccs2)cc1	Wnt act inconclusive (no result: esBAF inh)
C[C@H]1CN([C@@H](C)CO)C(=O)c2cc(NC(=O)CCC(F)(F)F)ccc2O[C@@H]1CN(C)S(C)(=O)=O	none (no result: MITF TRPM1 inh, MITF TRPM1 HTS, Wnt act)
Cc1ccc(S(=O)(=O)N(C)C[C@@H]2OCCCC[C@@H](C)Oc3ccc(NC(=O)Nc4ccc(F)cc4)cc3C(=O)N([C@@H](C)CO)C[C@@H]2C)cc1	none (no result: MITF TRPM1 inh, MITF TRPM1 HTS, Wnt act)
COc1cc2nc(C3CCC3)nc(N3CCN(c4ccccc4OC)CC3)c2cc1OC	PAX8 reporter 89 (no result: esBAF inh)
CC(=O)Nc1ccc(Nc2nc(-c3cc4ccccc4oc3=O)cs2)cc1	esBAF inh 90 (no result: MITF TRPM1 HTS)
CN(/N=C/c1ccc(O)cc1O)c1nc(-c2ccccc2)cc(-c2ccccc2)n1	PAX8 reporter 158 (no result: esBAF inh)
O=C(NCc1ccncn1)[C@@H]1[C@@H](CO)[C@@H]2Cn3c(ccc(-c4ccccc4)c3=O)[C@@H]2N1CC1CC1	none (no result: MITF TRPM1 inh, MITF TRPM1 HTS, Wnt act)
COc1ccc(S(=O)(=O)N[C@@H]2C=C[C@@H](CC(=O)NCCc3ccncc3)O[C@@H]2CO)cc1	none (no result: EWS-Fli block, MITF TRPM1 inh, MITF TRPM1 HTS, PAX8 reporter, Wnt act)
Cc1cc(C)nc(NC(=O)/C=C/c2ccccc2Cl)n1	none (no result: EWS-Fli block, esBAF inh, PAX8 reporter, Wnt act)
COc1cccc2c1C(=O)c1c(O)c3c(c(O)c1C2=O)C[C@@](O)(C(=O)CO)C[C@@H]3O[C@H]1C[C@H](N)[C@@H](O)[C@H](C)O1	MITF TRPM1 inh 83 (no result: EWS-Fli block, PAX8 reporter, Wnt act)
CCCCCc1cc(=O)oc2c(C(CCN3CCCC(C)C3)c3cc(OC)c(OC)c(OC)c3)c(OC)cc(OC)c12 (stereo not drawn)	MITF TRPM1 inh 73 (no result: EWS-Fli block, PAX8 reporter, Wnt act)
O=C(c1ccccc1)N1C[C@@H]2[C@H](c3ccccc31)[C@H](CO)N2C(=O)c1cccc(F)c1	none (no result: MITF TRPM1 inh, MITF TRPM1 HTS, Wnt act)
C/C(=N\S(=O)(=O)c1ccc(C)cc1)NC(=S)Nc1ccccc1	none (no result: esBAF inh)
COc1ccc(-n2nnc3c(SCC(=O)N4CCCc5ccccc54)ncnc32)cc1	Wnt act 49.8
Clc1ccc2nc(-c3ccc4c(c3)OCO4)cn2c1	none
CSc1ccccc1OCc1cc(C(=O)NC(C)c2cnn(C)c2)no1 (stereo not drawn)	esBAF inh 53.9 (no result: EWS-Fli block)
CCc1nc2sc3c(c2c(=O)n1N)CC(C)(C)OC3	none (no result: esBAF inh)
CN1/C(=C\C=O)C(C)(C)c2ccccc21	none (no result: esBAF inh)
O=C(NC(=S)N1CCN(Cc2ccc3c(c2)OCO3)CC1)c1cccc(Br)c1	PAX8 reporter 75.7 (no result: esBAF inh)
COc1ccc(CN(C)C[C@@H]2OCCCC[C@H](C)Oc3ccc(NC(=O)Nc4cccc5ccccc45)cc3C(=O)N([C@H](C)CO)C[C@H]2C)cc1	PAX8 reporter 80 (no result: MITF TRPM1 inh, MITF TRPM1 HTS, Wnt act)
O=C(CCc1ccccc1)Nc1ccc2ccccc2n1	MITF TRPM1 HTS 100, Wnt act 56 (no result: esBAF inh)
COc1ccc(/C=C/C2=NC(=C\N(C)C)/C(=O)O2)cc1	esBAF inh 51 (no result: EWS-Fli block, PAX8 reporter)
C#CCN(C[C@H]1[C@H](OC(=O)Nc2c(C)noc2C)[C@H](OC(=O)Nc2c(C)noc2C)C[C@@H](C(=O)OC)[C@H]1C(=O)OC)S(=O)(=O)c1ccc(C)cc1	PAX8 reporter 97 (no result: MITF TRPM1 inh, MITF TRPM1 HTS)
C[C@H](CO)N1C[C@H](C)[C@@H](CN(C)C(=O)Nc2ccc3c(c2)OCO3)Oc2ccc(NS(C)(=O)=O)cc2C1=O	none (no result: MITF TRPM1 inh, MITF TRPM1 HTS, PAX8 reporter, Wnt act)
CCC(=O)Nc1ccc2c(c1)OC[C@H](C)N(Cc1cccnc1)C[C@H](C)[C@H](OC)CN(C)C2=O	none (no result: MITF TRPM1 inh, MITF TRPM1 HTS, Wnt act)
c1ccc(Nc2ccnc(Nc3ccccc3)n2)cc1	esBAF inh 45.3, Wnt act 71.3

Source: PubChem (Broad Institute)
